# Measured values: PubChem BioAssay (NCATS)
# Inconclusive results are not listed. Where a call stands in place of a potency, no number is given. Active and inactive are the calls of the source. Unless noted, the call rests on the fitted dose curve.
# Columns and labels:
# [1] = target: Glucocorticoid receptor (Homo sapiens) (UniProt P04150); test: qHTS assay for small molecule agonists of glucocorticoid receptor signaling (AID 588532; active means well fitted curve in the direction sought with a large enough effect in the signal ratio, with a control signal flat; the % refers to the signal ratio); details: HeLa MMTV-bla, beta-lactamase ratio, agonist, 18 h; activation: stronger effect = higher value, percent of dexamethasone control, DMSO zero
# Method in brief: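 Stimulation of a glucocorticoid response element-driven beta-lactamase gene was measured in HeLa cells. Responses were scaled between DMSO basal and 0.1 uM dexamethasone, then fitted for half-maximal stimulation.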
# [2] = target: Peroxisome proliferator-activated receptor delta (Homo sapiens) (UniProt Q03181); test: qHTS assay for small molecule agonists of peroxisome proliferator-activated receptor delta signaling (AID 588534)
# Method in brief: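 Cell-based beta-lactamase reporter assay run in agonist mode: cells seeded and incubated 5 hrs at 37 C, compounds added and incubated 18 hrs at 37 C. CCF4 dye fluorescence read after 2 hrs at RT; EC50 and efficacy from Hill fits.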
# [3] = target: Vitamin D3 receptor (Homo sapiens) (UniProt P11473); test: qHTS assay for small molecule agonists of vitamin D receptor signaling (AID 588543)
# Method in brief: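 Measured: β-lactamase reporter activity (CCF4, 405 nm excitation, 460/530 nm emission) in HEK293T VDR-UAS-bla cells after 16 h compound exposure at 37 °C. Normalization against 50 nM 1α,25-dihydroxyvitamin D3 and DMSO; Hill-fit EC50.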
# [4] = target: Thyroid hormone receptor beta (Homo sapiens) (UniProt P10828); test: qHTS assay for small molecule agonists of thyroid hormone receptor beta signaling (AID 588545)
# Method in brief: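 In this cell-based screen, titrated compounds act on HEK 293 cells held in medium with 2% charcoal/dextran FBS, NEAA and pyruvate for 18 hrs at 37 C. Responses are expressed relative to T3 (10 nM) as 100% and basal DMSO as 0%.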
# [5] = qHTS assay for small molecule activators of the p53 signaling pathway (AID 651743; active means well fitted activation curve with a large enough effect in the signal ratio, not every such curve was filed as active; the % refers to the signal ratio; further: series mostly up to about 92 µM); details: HCT-116 p53RE-bla, beta-lactamase FRET ratio, 16 h; activation: stronger effect = higher value
# Method in brief: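 p53RE-bla HCT-116 cells with a stably integrated beta-lactamase reporter under p53 response elements were plated, rested 5 hours at 37 C/5% CO2, then exposed to compounds in DMSO for 16 hours at 37 C. LiveBLAzer B/G FRET substrate was read after 2 hours at room temperature.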
# [6] = qHTS assay for small molecule activators of the nuclear factor-kappa B (NF-kB) signaling pathway (AID 651749; active means well fitted activation curve with a large enough effect in the signal ratio; the % refers to the signal ratio; further: series mostly up to about 77 µM); details: NF-kB-bla ME-180 cells, beta-lactamase FRET ratio, 16 h; activation: stronger effect = higher value
# Method in brief: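 ME-180 cells stably carrying a beta-lactamase reporter under an NF-kB response element were exposed to compound or DMSO vehicle for 16 hr at 37C, 5% CO2. Pathway activation was read by FRET, since reporter expression disrupts FRET.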
# [7] = qHTS assay for environmental chemicals that activate the Aryl hydrocarbon Receptor (AhR) signaling pathway (AID 651777; active means well fitted curve in the direction sought with a large enough effect; an effect the other way counts as inactive or inconclusive; further: nearly all actives have a fitted effect of over 15% in size); details: 1A2-DRE human hepatoma cells, luciferase, 24 h; activation: stronger effect = higher value
# Method in brief: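 Human hepatoma 1A2-DRE cells, stably carrying a dioxin response element and CYP1A2 promoter driving luciferase, were exposed to compounds for 24 hr at 37 C and 5% CO2. Luciferase signal was then read after 30 min One-Glo at room temperature.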
# [8] = target: Peroxisome proliferator-activated receptor alpha (Homo sapiens) (UniProt Q07869); test: qHTS assay for small molecule agonists of the peroxisome proliferator-activated receptor alpha (PPARalpha) signaling pathway (AID 651778; active means well fitted curve in the direction sought with a large enough effect; an effect the other way counts as inactive or inconclusive); details: PathHunter PPARalpha complementation, chemiluminescence, 6 h; max response: stronger effect = higher value
# Method in brief: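 Cells plated at 2,000/well and held overnight at 37 C, 5% CO2, then compound added by pin tool for 6 hr; after PathHunter detection reagent and 60 min at room temperature, chemiluminescence from enzyme complementation was read.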
# [9] = qHTS assay for small molecule agonists of the antioxidant response element (ARE) signaling pathway measured by Nrf2-dependant transcriptional activity (AID 720636; active means well fitted curve in the direction sought with a large enough effect in the repeat runs; an effect the other way counts as inactive or inconclusive)
# Method in brief: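 ARE-luc HepG2 cells carrying an Nrf2-responsive luciferase reporter were plated in medium with 1% dialyzed FBS, left 6 hr at 37 C to attach, then exposed to compound for 16 hr. Luciferase luminescence was read after ONE-Glo addition.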
# [10] = qHTS assay for small molecule agonists of the antioxidant response element (ARE) signaling pathway measured by Nrf2-dependant transcriptional activity - cell viability counter screen (AID 720653; active means well fitted curve in the direction sought with a large enough effect in the repeat runs; an effect the other way counts as inactive or inconclusive); details: ARE-bla HepG2 viability, CellTiter-Glo ATP luminescence, 16 h; max response: stronger effect = lower value
# Method in brief: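 ARE-bla HepG2 cells (2,000/well) rested 5 hrs at 37C/5% CO2, then exposed to compounds in DMSO for 16 hrs. Viability was read in the same wells as intracellular ATP by luminescence, 30 min at room temperature after reagent addition.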
# [11] = qHTS assay for cell viability of HEK293 cells (AID 743288; active means well fitted curve in the direction sought with a large enough effect; an effect the other way counts as inactive or inconclusive; further: nearly all actives have a fitted effect of over 50% in size); details: ATP luminescence (CellTiter-Glo), 18 h; max response: stronger effect = lower value
# Method in brief: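 Luminescent ATP quantitation served as the viability read-out. Cells (parental HEK293, 2,000/well) received compounds after at least 5 h at 37 C and were exposed for 18 h before a 30 min room-temperature reagent step.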
# [12] = qHTS assay for cell viability of the p53RE-bla HCT-116 cell line (AID 743292; active means well fitted curve in the direction sought with a large enough effect; an effect the other way counts as inactive or inconclusive; further: nearly all actives have a fitted effect of over 55% in size)
# Method in brief: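 CellSensor p53RE-bla HCT-116 cells, 4,000/well, preincubated 5 h at 37 C, then exposed to compounds in DMSO for 16 h at 37 C. Viability read as CellTiter-Glo luminescence (intracellular ATP) after 30 min at room temperature.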
# [13] = target: Nuclear receptor subfamily 1 group I member 2 (Rattus norvegicus) (UniProt Q9R1A7); test: qHTS assay for small molecule activators of the rat pregnane X receptor (rPXR) signaling pathway (AID 651751; call rule not given here); details: rPXR reporter cells, luciferase (One-Glo), 24 h
# [14] = qHTS assay for small molecule activators of the human pregnane X receptor (PXR) signaling pathway (AID 720659; call rule not given here)
# [15] = target: Glucocorticoid receptor (Homo sapiens) (UniProt P04150); test: qHTS assay for small molecule antagonists of glucocorticoid receptor signaling (AID 588533; active means well fitted inhibition curve with a large enough effect in the signal ratio, with a control signal flat, not every such curve was filed as active; the % refers to the signal ratio;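 further: cells stimulated with 2 nM dexamethasone as agonist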)
# Method in brief: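 Antagonist-mode qHTS: compound titrations added to GRE-bla HeLa cells, then dexamethasone 2 nM final; 18 h, 37 C. CCF4 FRET fluorescence normalized to dexamethasone and DMSO; IC50 from Hill fit.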
# [16] = qHTS assay for small molecule antagonists of peroxisome proliferator-activated receptor delta signaling (AID 588535; active means well fitted inhibition curve with a large enough effect in the signal ratio, with a control signal flat, not every such curve was filed as active; the % refers to the signal ratio;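 on max response: cells co-treated with a PPAR-delta agonist as stimulator during compound exposure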); details: HEK293T PPARd-UAS-bla, beta-lactamase FRET ratio, 18 h; 460 nm channel
# Method in brief: (§1)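 GeneBLAzer PPAR-delta-UAS-bla HEK293T cells in medium with 2% charcoal/dextran FBS were preincubated 5 hrs at 37 C, then given compounds, incubated 18 hrs at 37 C, and read by CCF4 beta-lactamase fluorescence; IC50 from Hill fits.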
# [17] = target: Peroxisome proliferator-activated receptor delta (Homo sapiens) (UniProt Q03181); test: as above
# Method in brief: as §1
# [18] = target: Peroxisome proliferator-activated receptor gamma (Homo sapiens) (UniProt P37231); test: qHTS assay for small molecule agonists of peroxisome proliferator-activated receptor gamma signaling (AID 588536; active means well fitted curve in the direction sought with a large enough effect in the signal ratio, with a control signal flat, not every such curve was filed as active; the % refers to the signal ratio)
# Method in brief: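 Ratiometric blue/green fluorescence (405 nm excitation; 460 and 530 nm emission) from CCF4-loaded HEK293 reporter cells serves as signal. Exposure to test compounds lasts 16 h at 37 C in medium containing 1% charcoal/dextran-treated serum.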
# [19] = target: Peroxisome proliferator-activated receptor gamma (Homo sapiens) (UniProt P37231); test: qHTS assay for small molecule antagonists of peroxisome proliferator-activated receptor gamma signaling (AID 588537; active means well fitted inhibition curve with a large enough effect in the signal ratio, with a control signal flat, not every such curve was filed as active; the % refers to the signal ratio;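 further: reporter cells co-stimulated with 50 nM rosiglitazone agonist during compound treatment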)
# Method in brief: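 PPAR-gamma-UAS-bla HEK293 cells (3000/well, 1% charcoal/dextran-stripped FBS) were preincubated 6-6.5 h at 37 C, given titrated compounds, then stimulated with 50 nM rosiglitazone for 16 h. Beta-lactamase activity was read with CCF4 dye; IC50 came from Hill fits.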
# [20] = qHTS assay for small molecule agonists of retinoid X receptor alpha signaling (AID 588544); details: HEK293T RXRa-UAS-bla, beta-lactamase reporter, 18 h; 530 nm emission
# [21] = target: Retinoic acid receptor RXR-alpha (Homo sapiens) (UniProt P19793); test: as above
# [22] = qHTS assay for small molecule antagonists of retinoid X receptor alpha signaling (AID 588546; active means well fitted inhibition curve with a large enough effect in the signal ratio, with a control signal flat, not every such curve was filed as active; the % refers to the signal ratio;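 further: cells stimulated with 9-cis-retinoic acid as agonist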); details: HEK293T RXRa-UAS-bla, beta-lactamase ratio, antagonist mode; measured here: W530 green channel, cytotoxicity proxy
# Method in brief: (§2)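 Beta-lactamase reporter inhibition, read as CCF4 fluorescence ratio (ex 405, em 460/530 nm) after 2 h at RT. HEK293T UAS-bla cells, 2500/well, were stimulated with 9-cis-RA at 500 or 100 nM final alongside test compound for 18 h at 37 C.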
# [23] = target: Retinoic acid receptor RXR-alpha (Homo sapiens) (UniProt P19793); test: as above; details: HEK293T RXRa-UAS-bla, beta-lactamase ratio, antagonist mode
# Method in brief: as §2
# [24] = target: Thyroid hormone receptor beta (Homo sapiens) (UniProt P10828); test: qHTS assay for small molecule antagonists of thyroid hormone receptor beta signaling (AID 588547; active means well fitted inhibition curve with a large enough effect in the signal ratio, with a control signal flat, not every such curve was filed as active; the % refers to the signal ratio;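 further: cells stimulated with 0.4 nM T3 agonist during compound exposure; series mostly up to about 77 µM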); details: TR-UAS-bla HEK293, beta-lactamase ratio, antagonist mode, 18 h
# Method in brief: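 TR-UAS-bla GripTite HEK293 cells in 2% charcoal/dextran FBS medium were preincubated 4 h at 37 C, given compound (0.59 nM to 92 uM) plus 0.4 nM T3 (final) for 18 h, then CCF4 for 2 h at RT; Hill fit gave IC50.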
# Peroxisome proliferator-activated receptor gamma (Homo sapiens), sequence (P37231 whole entry, looked up): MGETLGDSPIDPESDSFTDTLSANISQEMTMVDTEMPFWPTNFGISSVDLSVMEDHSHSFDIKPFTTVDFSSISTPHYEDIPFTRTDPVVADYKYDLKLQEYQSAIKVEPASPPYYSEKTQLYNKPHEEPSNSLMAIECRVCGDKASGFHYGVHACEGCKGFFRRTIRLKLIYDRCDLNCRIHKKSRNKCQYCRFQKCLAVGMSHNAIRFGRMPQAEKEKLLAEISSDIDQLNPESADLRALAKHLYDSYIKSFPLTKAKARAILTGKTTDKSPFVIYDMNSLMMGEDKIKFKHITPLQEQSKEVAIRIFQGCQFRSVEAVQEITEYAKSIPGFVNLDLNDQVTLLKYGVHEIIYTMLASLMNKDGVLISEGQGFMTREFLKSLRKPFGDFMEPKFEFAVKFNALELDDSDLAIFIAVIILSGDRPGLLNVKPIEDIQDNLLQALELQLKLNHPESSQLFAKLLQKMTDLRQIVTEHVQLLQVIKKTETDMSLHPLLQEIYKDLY
# Thyroid hormone receptor beta (Homo sapiens), sequence (P10828 whole entry, looked up): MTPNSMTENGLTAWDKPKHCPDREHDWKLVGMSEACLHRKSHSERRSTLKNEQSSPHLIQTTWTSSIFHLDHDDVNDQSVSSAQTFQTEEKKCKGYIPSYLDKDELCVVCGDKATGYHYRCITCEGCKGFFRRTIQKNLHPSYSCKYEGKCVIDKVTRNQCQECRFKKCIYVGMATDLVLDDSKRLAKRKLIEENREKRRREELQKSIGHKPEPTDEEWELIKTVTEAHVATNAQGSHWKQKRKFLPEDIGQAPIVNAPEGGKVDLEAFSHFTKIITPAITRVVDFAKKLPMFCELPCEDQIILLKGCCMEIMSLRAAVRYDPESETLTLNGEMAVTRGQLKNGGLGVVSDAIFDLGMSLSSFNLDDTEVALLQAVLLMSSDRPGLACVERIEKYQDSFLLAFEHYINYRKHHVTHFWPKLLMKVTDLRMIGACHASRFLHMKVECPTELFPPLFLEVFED
# Peroxisome proliferator-activated receptor delta (Homo sapiens), sequence (Q03181 whole entry, looked up): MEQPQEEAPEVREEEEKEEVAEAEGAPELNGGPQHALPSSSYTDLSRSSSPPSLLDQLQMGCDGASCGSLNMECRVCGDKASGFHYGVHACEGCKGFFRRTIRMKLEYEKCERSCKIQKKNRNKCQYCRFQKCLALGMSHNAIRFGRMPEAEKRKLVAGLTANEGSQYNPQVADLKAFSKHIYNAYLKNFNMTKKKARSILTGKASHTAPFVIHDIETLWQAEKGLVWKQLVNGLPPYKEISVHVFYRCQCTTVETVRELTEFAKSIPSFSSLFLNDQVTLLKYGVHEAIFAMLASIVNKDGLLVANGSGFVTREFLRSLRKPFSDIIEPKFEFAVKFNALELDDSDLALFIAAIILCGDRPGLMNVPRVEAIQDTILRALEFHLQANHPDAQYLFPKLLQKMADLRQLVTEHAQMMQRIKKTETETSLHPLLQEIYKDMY
# Retinoic acid receptor RXR-alpha (Homo sapiens), sequence (P19793 whole entry, looked up): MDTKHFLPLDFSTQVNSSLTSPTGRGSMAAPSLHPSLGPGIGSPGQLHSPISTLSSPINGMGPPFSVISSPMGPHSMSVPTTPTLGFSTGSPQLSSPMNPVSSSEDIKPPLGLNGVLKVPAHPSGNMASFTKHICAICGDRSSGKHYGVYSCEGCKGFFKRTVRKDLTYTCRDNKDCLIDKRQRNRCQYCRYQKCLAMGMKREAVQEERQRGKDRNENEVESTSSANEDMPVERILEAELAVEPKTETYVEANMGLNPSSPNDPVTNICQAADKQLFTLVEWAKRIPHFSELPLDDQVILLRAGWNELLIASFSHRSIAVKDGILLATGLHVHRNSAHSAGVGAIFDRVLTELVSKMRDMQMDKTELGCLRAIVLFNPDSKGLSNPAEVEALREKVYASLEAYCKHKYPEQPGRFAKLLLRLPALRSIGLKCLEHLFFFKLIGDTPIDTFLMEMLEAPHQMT
# Peroxisome proliferator-activated receptor alpha (Homo sapiens), sequence (Q07869 whole entry, looked up): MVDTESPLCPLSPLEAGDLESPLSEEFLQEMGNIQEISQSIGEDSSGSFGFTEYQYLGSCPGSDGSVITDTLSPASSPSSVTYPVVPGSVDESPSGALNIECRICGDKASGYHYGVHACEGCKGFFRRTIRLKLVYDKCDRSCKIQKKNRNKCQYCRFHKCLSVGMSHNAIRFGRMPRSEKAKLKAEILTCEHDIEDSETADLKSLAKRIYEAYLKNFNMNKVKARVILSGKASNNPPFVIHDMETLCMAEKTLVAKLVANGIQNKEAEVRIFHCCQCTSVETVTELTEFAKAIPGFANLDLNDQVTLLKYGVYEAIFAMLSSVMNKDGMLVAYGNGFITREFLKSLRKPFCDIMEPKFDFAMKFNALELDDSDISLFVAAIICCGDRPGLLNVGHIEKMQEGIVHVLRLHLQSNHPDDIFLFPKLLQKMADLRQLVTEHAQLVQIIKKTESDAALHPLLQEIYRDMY
# Glucocorticoid receptor (Homo sapiens), sequence (P04150 whole entry, looked up): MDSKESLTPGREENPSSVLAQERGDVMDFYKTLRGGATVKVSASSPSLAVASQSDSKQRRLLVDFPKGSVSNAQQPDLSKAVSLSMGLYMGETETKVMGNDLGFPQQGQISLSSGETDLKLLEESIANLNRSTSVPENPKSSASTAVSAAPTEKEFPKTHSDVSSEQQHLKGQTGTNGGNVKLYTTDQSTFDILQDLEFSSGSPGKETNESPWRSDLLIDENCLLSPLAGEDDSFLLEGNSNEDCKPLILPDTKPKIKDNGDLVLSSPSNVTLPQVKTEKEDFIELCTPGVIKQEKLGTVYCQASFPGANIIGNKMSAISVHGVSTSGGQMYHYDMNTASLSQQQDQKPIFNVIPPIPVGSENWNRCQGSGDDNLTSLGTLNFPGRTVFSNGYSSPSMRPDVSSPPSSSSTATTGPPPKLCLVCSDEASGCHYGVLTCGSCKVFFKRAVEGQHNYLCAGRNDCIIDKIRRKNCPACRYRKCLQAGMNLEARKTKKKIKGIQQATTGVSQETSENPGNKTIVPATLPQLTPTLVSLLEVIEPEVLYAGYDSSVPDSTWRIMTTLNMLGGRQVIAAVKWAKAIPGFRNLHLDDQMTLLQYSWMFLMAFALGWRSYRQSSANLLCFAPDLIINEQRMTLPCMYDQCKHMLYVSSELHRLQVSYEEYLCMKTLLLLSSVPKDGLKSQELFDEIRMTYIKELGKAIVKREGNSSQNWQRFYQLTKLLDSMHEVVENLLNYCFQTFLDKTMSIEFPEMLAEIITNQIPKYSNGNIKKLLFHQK
# Nuclear receptor subfamily 1 group I member 2 (Rattus norvegicus), sequence (Q9R1A7 whole entry, looked up): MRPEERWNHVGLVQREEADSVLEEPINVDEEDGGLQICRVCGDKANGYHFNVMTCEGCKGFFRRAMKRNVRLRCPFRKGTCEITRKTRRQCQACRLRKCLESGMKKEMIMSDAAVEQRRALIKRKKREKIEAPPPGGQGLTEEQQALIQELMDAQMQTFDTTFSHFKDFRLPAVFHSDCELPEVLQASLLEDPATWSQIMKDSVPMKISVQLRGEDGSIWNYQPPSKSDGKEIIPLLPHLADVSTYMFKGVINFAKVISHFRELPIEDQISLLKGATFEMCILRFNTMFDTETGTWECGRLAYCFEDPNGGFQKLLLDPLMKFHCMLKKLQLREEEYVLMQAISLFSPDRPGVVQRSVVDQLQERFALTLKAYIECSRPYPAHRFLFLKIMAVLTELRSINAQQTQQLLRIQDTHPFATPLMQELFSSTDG
# Vitamin D3 receptor (Homo sapiens), sequence (P11473 whole entry, looked up): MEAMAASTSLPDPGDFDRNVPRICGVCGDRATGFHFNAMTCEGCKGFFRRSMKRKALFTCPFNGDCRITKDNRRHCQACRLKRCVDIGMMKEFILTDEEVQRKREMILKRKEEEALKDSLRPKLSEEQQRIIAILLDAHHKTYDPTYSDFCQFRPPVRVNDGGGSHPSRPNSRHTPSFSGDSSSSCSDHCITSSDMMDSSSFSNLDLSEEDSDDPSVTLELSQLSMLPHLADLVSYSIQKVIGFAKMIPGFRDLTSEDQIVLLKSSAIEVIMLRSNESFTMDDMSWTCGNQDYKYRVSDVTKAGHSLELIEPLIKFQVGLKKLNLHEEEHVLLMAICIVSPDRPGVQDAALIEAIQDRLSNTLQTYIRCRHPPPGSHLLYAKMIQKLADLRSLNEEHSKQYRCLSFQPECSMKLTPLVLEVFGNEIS
structure (smiles),measurement,setting,value
CCOP(=O)(OCC)Oc1nc(Cl)c(Cl)cc1Cl,activation,[1],-1.13% (inactive)
same,outcome,[2],inactive
same,outcome,[3],inactive
same,Potency,[4],inactive
same,activation,[5],-7.33% (inactive)
same,activation,[6],-2.7% (inactive)
same,activation,[7],3.16% (inactive)
same,max response,[8],-1.51% (inactive)
same,Potency,[9],inactive
same,max response,[10],6.34% (inactive)
same,max response,[11],-13.2% (inactive)
same,Potency,[12],inactive
same,max response,[13],2.55% (inactive)
same,outcome,[14],inactive
Cc1cccc(C(=O)O)c1,outcome,[2],inactive
O=C(O)COc1ccc(Cl)cc1,Potency,[15],inactive
same,outcome,[2],inactive
same,max response,[16],9.9%
same,Potency,[17],inactive
same,Potency,[18],inactive
same,Potency,[19],inactive
same,outcome,[3],inactive
same,max response,[20],18.4%
same,Potency,[21],inactive
same,Potency,[4],inactive
same,max response,[22],0.278%
same,max response,[23],-13.3% (inactive)
same,activity change % (negative = inhibition),[24],-4.24% (inactive)
same,activation,[5],-0.56% (inactive)
same,activation,[6],-0.213% (inactive)
same,activation,[7],1.68% (inactive)
same,max response,[8],-2.55% (inactive)
same,Potency,[9],inactive
same,max response,[10],1.53% (inactive)
same,max response,[11],-5.08% (inactive)
same,Potency,[12],inactive
same,max response,[13],-5.77% (inactive)
same,outcome,[14],inactive
CCNc1nc(Cl)nc(NC(C)(C)C#N)n1,activation,[1],-6.13% (inactive)
same,Potency,[15],inactive
same,outcome,[2],inactive
same,max response,[16],32.2%
same,Potency,[17],inactive
same,Potency,[18],inactive
same,Potency,[19],inactive
same,max response,[20],-4.23%
same,Potency,[21],inactive
same,Potency,[4],inactive
same,max response,[22],0.495%
same,max response,[23],-7.14% (inactive)
same,activity change % (negative = inhibition),[24],-10.7% (inactive)
same,activation,[5],-4.15% (inactive)
same,activation,[7],1.84% (inactive)
same,max response,[8],0.299% (inactive)
same,max response,[10],-18.8% (inactive)
same,max response,[11],4.63% (inactive)
same,Potency,[12],inactive
same,max response,[13],-0.0883% (inactive)
CCCCCCCCC,outcome,[2],inactive
CN(C)CCOCCN(C)C,outcome,[2],inactive
C=CC(=O)NC(C)(C)CS(=O)(=O)O,outcome,[2],inactive
CC1(C)C(=O)N(Br)C(=O)N1Cl,outcome,[2],inactive
Cc1cccc2cccnc12,outcome,[2],inactive
Cc1ccc2c(c1)C(=O)OC2=O,outcome,[2],inactive
O=C(Cl)c1c(Cl)cccc1Cl,outcome,[2],inactive
Cc1cc(C)cc(O)c1,outcome,[2],inactive
CC1=C2[C@@H]([C@H](C)CC[C@H]2/C=C(\C)C(=O)O)[C@H](O)C1,outcome,[2],inactive
Cc1ccc(C(C)(C)C)cc1,outcome,[2],inactive
NC(=O)NC(N)=O,outcome,[2],inactive
CCN(Cc1cccc(S(=O)(=O)O)c1)c1ccc(C(=C2C=CC(=[N+](CC)Cc3cccc(S(=O)(=O)[O-])c3)C=C2)c2ccccc2)cc1,outcome,[2],inactive
C[C@]12CC[C@@H]3c4ccc(O)cc4CC[C@H]3[C@@H]1CC[C@H]2O,outcome,[2],inactive
O=C1CCCCC1,outcome,[2],inactive
Cc1ccc2ncccc2c1,outcome,[2],inactive
CCc1ccccc1,outcome,[2],inactive
CC(C)N(C)C,outcome,[2],inactive
CC1=CC(C)(C)Nc2ccccc21,outcome,[2],inactive
O=C1CCC(C2CCCCC2)CC1,outcome,[2],inactive
CCCCCCCC/C=C\CCCCCCCC(=O)OC,outcome,[2],inactive
CN(C)C(=O)Nc1ccccc1,outcome,[2],inactive
Clc1nc(Cl)c(Cl)c(Cl)c1Cl,outcome,[2],inactive
C=CC(C)(O)CCCC(C)CCCC(C)CCCC(C)C (centres undefined),outcome,[2],inactive
COc1ccc(N)c(OC)c1,outcome,[2],inactive
CCCCCCCCCCCCCCCCCC#N,outcome,[2],inactive
COC(=O)c1ccccc1C(=O)O,outcome,[2],inactive
